# BaF3 tox: parental Ba/F3 cell viability inhibition, counter-screen for JAK2V617F inhibitor project, murine pro-B, CellTiter-Glo luminescence; CellTiter-Glo ATP luminescence; inhibition, % at 5.6 µM; 220,000 tested, 1.1% active;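 active = inhibition above a per-campaign cutoff, the mean inhibition of all tested compounds plus 3 SD, cut at about 27% in these data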;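 note: 0% = DMSO wells and 100% = JAK Inhibitor I control wells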
# IEC-6 cytotox: cytotoxicity in IEC-6 intestinal epithelial cells, primary screen, cytotoxicity control for KLF5 inhibitor project, cell-based, luminescence. IEC-6 cytotoxicity, luminescence viability. inhibition, % at 5 µM. 290,000 tested, 0.78% active; in the data active = inhibition above about 22%;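 note: 0% = plate median of test compound wells and 100% = cytotoxic reference compound wells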
# Ba/F3 V617F tox: reduced viability of JAK2V617F-dependent Ba/F3 cells, primary screen, JAK2V617F inhibitor project, cell-based, Ba/F3 EpoR-JAK2V617F, luminescence | 220,000 tested, 1.1% active | inhibition, % at 5.6 µM | ATP luminescence | AID 1446, 2008;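 active = inhibition above the campaign mean plus 3 SD over all tested compounds, cut at about 24% in these data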;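 note: cytokine-independent growth of Ba/F3 cells driven by EpoR plus mutant JAK2; 0% = DMSO-treated cells and 100% = JAK inhibitor I control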
# KLF5 inh: KLF5 expression inhibitors, primary screen, DLD-1 cells, luminescence; DLD-1 KLF5 promoter-luciferase reporter; inhibition, % at 5 µM; 290,000 tested, 0.23% active;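 active = inhibition above a per-plate limit of that plate's mean compound inhibition plus 3 SD, cut at about 60% in these data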;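 note: 0% = DMSO wells and 100% = LY294002 at 200 µM; higher means less KLF5 promoter-driven luciferase light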
# APP transl inh: inhibitors of APP translation via 5'UTR reporter, primary screen, APP 5'UTR luciferase, SH-SY5Y cells; SH-SY5Y APP 5'UTR-luciferase reporter, luminescence; inhibition, % at 2 µM; 190,000 tested, 0.82% active; AID 1285, 2008;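 active = inhibition above a set limit, derived from the sample mean plus 3 SD, cut at about 45% in these data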
# * = called active by the depositor; . = not tested or not shown. An excerpt weighted towards active compounds, which were near 1.9% of everything screened.
SMILES,BaF3 tox,IEC-6 cytotox,Ba/F3 V617F tox,KLF5 inh,APP transl inh
O=C(NNC(=S)NC(=O)c1ccccc1[N+](=O)[O-])c1ccccc1[N+](=O)[O-],7,0,4,-27,-6
CCCCNC1=CC(=O)C(=O)c2ccccc21,7,14,-2,-12,11
O=C(Nc1ccccc1N1CCCCC1)c1ccc(-c2ccc(Cl)cc2)o1,-2,-1,-2,0,84*
Cn1c(=O)c2cc(S(=O)(=O)Nc3cc(C(=O)O)cc(C(=O)O)c3)ccc2n(C)c1=O,6,-8,-1,-30,-8
O=C(Nn1c(-c2ccncc2)nc2ccccc2c1=O)c1ccc([N+](=O)[O-])cc1Cl,10,-1,4,-16,0
CC1=CC(C)(C)[N+](C)(C)c2ccc(C)cc21,42*,0,29*,-18,3
O=C(NCc1ccco1)c1ccc(-c2csnn2)cc1,2,-1,-5,-30,.
Cc1ccc(NC(=O)N2CCCC2C(=O)NCCC2=CCCCC2)cc1 (stereo not given),-1,0,-3,-27,48*
COC(=O)c1c(N)sc(C(C)=O)c1C,0,-1,-4,-9,-6
CC1(C)CC(=O)C(CC2=C(O)CC(C)(C)CC2=O)C(=O)C1,2,-3,-4,-41,53*
Cn1c(Oc2ccc(Cl)c3cccnc23)nc2c1c(=O)n(Cc1ccccc1Cl)c(=O)n2C,94*,0,-2,-11,-6
CCOC(=O)c1sc2ncn(C(C)C(=O)OC)c(=O)c2c1C (stereo not given),1,2,-4,1,-14
COc1ccc(C(=O)/C=C/C(=O)N(CC(=O)NC2CCCCC2)Cc2ccccc2OC)c(O)c1,3,-4,-3,-21,75*
COc1cccc(CSc2nc3ccccc3cc2C=O)c1,36*,7,50*,31,89*
CSc1ccccc1C(=O)N1CCC(n2nccc2NC(=O)C(C)(C)C)CC1,.,3,.,-8,.
CC(C)(C=O)C1=CC(=O)c2ccccc2C1=O,10,6,4,-14,80*
Cc1cc(C)cc(N(CC(=O)NC2CCCC2)C(=O)CNC(=O)c2cccs2)c1,.,-4,.,2,.
CN(C(=O)COC(=O)c1nc(Cl)c(Cl)c(Cl)c1Cl)C1CCS(=O)(=O)C1 (stereo not given),7,2,-2,-24,59*
Cc1nn(C)c(C)c1CNC(=O)c1nn2c(c1Cl)NC(c1cccs1)CC2C(F)(F)F (stereo not given),32*,4,15,14,3
COCCNc1nc(N)c([N+](=O)[O-])c(NC2CCCCC2)n1,.,0,.,4,.
CCN(CC)CCNC(=O)c1ccc(NC(=O)Nc2cccc3ccccc23)cc1,.,2,.,-19,.
CCOC(=O)c1c(C)[nH]c(-c2csc(N)n2)c1C,3,4,3,4,73*
COc1cc(NC(=O)c2ccccc2Cl)c2ncccc2c1,.,17,.,-38,.
Cc1cc(C)n(-c2nc(Nc3ccccc3C)nc(-n3nc(C)cc3C)n2)n1,-3,2,-1,-3,-11
O=C1N/C(=C/c2ccc(Br)cc2)C(O)=C1C=NCc1ccccc1,6,-1,-1,-16,59*
SMILES,BaF3 tox,IEC-6 cytotox,Ba/F3 V617F tox,KLF5 inh,APP transl inh
CCOC(=O)C1CCN(Cc2ccc(O)c3ncccc23)CC1,50*,1,82*,1,41
CCN(CC)CCNC(=O)C(=O)NCC1OCCN1S(=O)(=O)c1cccs1 (stereo not given),.,0,.,-15,.
COc1ccc(/C=C/C(=O)c2cc(Br)ccc2OC(=O)c2ccco2)cc1OC,5,0,4,5,87*
Cc1nc(NC2=NCN(CC3CCCO3)CN2)nc2ccccc12 (stereo not given),34*,3,38*,-18,4
Cc1ccc(OCc2nc(C#N)c(NCc3ccc4c(c3)OCO4)o2)cc1,0,5,-2,-30,67*
CC1=CC(=O)C(C(C)=Nc2ccccc2Cl)C(=O)O1 (stereo not given),2,4,-1,-11,.
O=C(CCS(=O)(=O)c1ccc(Cl)cc1)NCCc1c[nH]c2ccccc12,4,2,0,-10,-2
CCCc1nc2n[nH]c(N)c2c2c1CCC2,0,7,1,1,6
CC(C)CN1CCN(Cc2cn(C)c3ccccc23)CC1CCO (stereo not given),.,2,.,-13,.
O=C1c2cccc3c([N+](=O)[O-])ccc(c23)C(=O)N1c1nccs1,32*,8,39*,-16,81*
CCNc1oc(-c2ccc(OC)cc2)nc1S(=O)(=O)c1ccc(Br)cc1,6,2,4,1,49*
CCN(CC)N=Nc1ccc(S(=O)(=O)Nc2nc(C)cc(C)n2)cc1,.,-6,.,-2,.
COc1cccc(Cn2cc(C)cc(NC(=O)NCc3ccccc3)c2=O)c1,.,6,.,-12,.
Cc1ccc2c(c1)CCCN2C(=O)c1ccc2c(c1)OCO2,30*,2,29*,-41,-11
COc1ccccc1N1C(N)=NC(N)=NC1(C)C,17,0,20,-14,-4
COc1ccc(OC)c(-n2nnnc2SCC(=O)N2CCN(C(=O)c3ccco3)CC2)c1,41*,0,1,-25,3
C#CC[N+](CC)(CC)CC#Cc1cccc(Cl)c1,66*,3,73*,2,-1
CC(C)OCCCNc1ncnc2c1[nH]c1ccccc12,52*,9,40*,-10,1
O=C(NCc1ccc(/C=N\NC(=O)C(=O)Nc2ccccc2Br)o1)C(=O)Nc1ccccc1,.,-2,.,-7,.
c1ccc(CCNc2ncnc3ccccc23)cc1,68*,21,65*,-68,-89
CCn1c2c(c(=N)c3ccccc31)CCC2,46*,7,17,7,.
O=C(Nc1ccc(Cl)c(Cl)c1)Nc1nnc(CC2=CCCCC2)s1,1,-7,-3,-24,-2
CCOC(=O)C1=C(C)N=c2s/c(=C\c3cccn3C)c(=O)n2C1c1cccc(OC)c1OC (stereo not given),96*,-2,-5,-25,-9
Cc1ccc(N2CCN(C(=O)c3ccccc3NC(=O)C3CC=CCC3C(=O)O)CC2)cc1 (stereo not given),4,0,-4,-26,-3
Cc1[nH][nH]c(=O)c1C=Nc1ccc(C(F)(F)F)cc1,4,1,3,-16,77*
SMILES,BaF3 tox,IEC-6 cytotox,Ba/F3 V617F tox,KLF5 inh,APP transl inh
CCCOc1ccc(CCCN=C(N)N)cc1Cl,46*,10,25*,-2,.
N#Cc1cc(Sc2ccccn2)c(Sc2ccccn2)cc1C#N,0,2,-2,14,5
CCCCN(CC)S(=O)(=O)c1ccc(C(=O)Nc2nnc(CSC)o2)cc1,42*,46*,-1,46,-12
CCOc1nc2ccccc2cc1C=O,6,-4,1,-19,57*
CCOC(=O)c1c(NC(=O)C(NCCN(C)C)c2ccccc2)sc2c1CCCC2 (stereo not given),.,3,.,-7,.
O=C1C2C3C=CC(C3)C2C(=O)N1CCCCCCN1C(=O)C2C3C=CC(C3)C2C1=O (stereo not given),7,-4,0,-43,12

# Screening data: PubChem, several laboratories
